Experimental data: PubChem BioAssay (NCATS)
Results filed as inconclusive are left out. Activity calls are given as the source filed them. Calls come from the whole dose curve; as a rule, active = well fitted curve in the direction sought with a large enough effect; inconclusive = small, poorly fitted or top-dose-only effect, or another doubt; inactive = no such curve, though single readings can be large; an effect the other way counts as inactive or inconclusive.

Columns and labels:
[1] = qHTS assay for measurement of the activity of small molecule inhibitors on Zika virus induced Caspase-3 activity in human iPSC derived neural progenitor cells (hNPCs) (AID 1224857); note: nearly all actives have a fitted effect of over 65% in size
How it was run: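 Zika virus (2 FFU/cell) infection of human iPSC-derived NPCs, 6 h, following 1 h compound preincubation. Read-out: Caspase-Glo 3/7 luminescence.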

[2] = qHTS assay for measurement of the activity of small molecule inhibitors on Zika virus induced Caspase-3 activity in human astrocytoma cells (AID 1224859)
How it was run: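 Caspase activation in ZIKV-infected SNB-19 cells (2 FFU/cell, 6 h) measured by Caspase-Glo 3/7 luminescence after 30 min RT; compound pre-incubated 1 h; normalised to uninfected and infected controls.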

[3] = NS1 protein of Zika virus - qHTS assay to identify small molecule inhibitors in human HEK 293 cells (AID 1347053); note: series mostly up to about 46 µM; nearly all actives have a fitted effect of over 55% in size
How it was run: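 Readout was TR-FRET using paired anti-NS1 antibodies after 24 h infection of HEK 293 cells with ZIKV MR766 (MOI = 0.5). Compound preceded virus by 1 h; reduced signal reflects lower NS1 expression.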

[4] = qHTS of pediatric cancer cell lines to identify multiple opportunities for drug repurposing: Primary screen for TC32 cells (AID 1347089); note: nearly all actives have a fitted effect of over 60% in size
How it was run: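 TC32 cells, 500-1,000/well in growth medium, compound-treated 48 h at 37 °C; viability from CellTiter-Glo luminescence. Primary screen: MIPE 11-point (0.78 nM–46 µM final), NPC 8-point (0.59 nM–46 µM final); confirmatory at 11-point dilutions.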

[5] = qHTS of pediatric cancer cell lines to identify multiple opportunities for drug repurposing: Primary screen for DAOY cells (AID 1347090); note: series mostly up to about 46 µM; nearly all actives have a fitted effect of over 55% in size
How it was run: (§1)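 Viability measured as metabolically active cells via CellTiter-Glo luminescence following 48 hours of compound exposure, 11-point dilutions in confirmatory testing. 500-1,000 cells/well plated 5 hours before dosing; controls were DMSO and 2.3 µM bortezomib.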

[6] = qHTS of pediatric cancer cell lines to identify multiple opportunities for drug repurposing: Primary screen for SJ-GBM2 cells (AID 1347091)
How it was run: as §1

[7] = qHTS of pediatric cancer cell lines to identify multiple opportunities for drug repurposing: Primary screen for A673 cells (AID 1347092); note: nearly all actives have a fitted effect of over 45% in size
How it was run: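 A673 cells (500-1,000 cells/well) were treated 48 hours at 37 degrees C with compounds at 11-point (0.78 nM to 46 µM) or 8-point (0.59 nM to 46 µM) dilutions. Viability read by CellTiter-Glo luminescence; concentration-response curves fitted.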

Measured: Potency

CC1(C)O[C@@H]2C[C@H]3[C@@H]4CCC5=CC(=O)C=C[C@]5(C)[C@@]4(F)[C@@H](O)C[C@]3(C)[C@]2(C(=O)CO)O1
inactive: all assays above

COc1cc(/C=C/C(N)=O)cc(OC)c1OC
inactive: all assays above

C[C@@H]1C[C@H]2[C@@H]3CCC4=CC(=O)C=C[C@]4(C)[C@@]3(F)[C@@H](O)C[C@]2(C)[C@@]1(O)C(=O)COC(=O)c1ccncc1
inactive: all assays above

CCc1cccc2c(CCO)c[nH]c12
inactive: all assays above

CC(C)Cc1ccc(C(C)C(=O)OCc2ccccn2)cc1 (stereo not given)
inactive: all assays above

C[N+]1(CC2COC(c3ccccc3)(c3ccccc3)O2)CCCCC1 (stereo not given)
inactive: all assays above

O=C(CCCl)NCCc1ccccc1
inactive: all assays above

Nc1c(I)cc(I)c(C(=O)N(CCC(=O)O)c2ccccc2)c1I
inactive: all assays above

CCCCCCCCCCCCCCCCCCN(C)C
inactive: all assays above

CCCc1ncc(C(=O)O)s1
inactive: all assays above
